One assay concerns the target Protein max (UniProt P61244). In words: cross-link between two proteins; cross-linking mass spectrometry; other.
Another assay concerns the target Histone H3.1 (UniProt P68431). Kind of assay: cross-link between two proteins; cross-linking mass spectrometry.
The next assay deals with Histone H4 (UniProt P62805). The description is as above.
In the next assay the target is Histone H2B type 1-J (UniProt P06899). Described as above.

Protein max, sequence (P61244 whole entry): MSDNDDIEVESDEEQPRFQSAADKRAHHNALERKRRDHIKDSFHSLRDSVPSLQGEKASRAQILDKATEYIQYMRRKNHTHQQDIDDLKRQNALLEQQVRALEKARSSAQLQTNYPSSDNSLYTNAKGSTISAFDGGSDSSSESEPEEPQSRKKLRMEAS
Myc proto-oncogene protein, P01106, sequence (P01106 whole entry): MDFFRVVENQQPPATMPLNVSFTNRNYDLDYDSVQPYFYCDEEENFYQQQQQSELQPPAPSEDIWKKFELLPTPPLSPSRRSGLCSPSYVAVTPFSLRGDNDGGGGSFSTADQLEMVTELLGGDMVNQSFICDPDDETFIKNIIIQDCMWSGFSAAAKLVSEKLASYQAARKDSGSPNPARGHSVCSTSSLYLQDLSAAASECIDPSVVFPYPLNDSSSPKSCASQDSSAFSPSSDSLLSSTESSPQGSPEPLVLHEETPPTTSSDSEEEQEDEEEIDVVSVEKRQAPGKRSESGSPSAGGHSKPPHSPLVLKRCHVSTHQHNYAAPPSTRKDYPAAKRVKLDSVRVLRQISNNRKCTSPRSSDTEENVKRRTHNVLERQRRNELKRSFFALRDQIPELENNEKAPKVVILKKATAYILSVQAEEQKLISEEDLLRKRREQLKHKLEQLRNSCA

Take Myc proto-oncogene protein, P01106: in the assay with Protein max, the “listed as a hit” value was “yes”.
Turning to Histone H2B type 1-J, P06899, the “listed as a hit” value with Histone H3.1 and with Histone H4 was “yes” in each case.
For Histone H2A type 1-B/E, P04908, the “listed as a hit” value with Histone H2B type 1-J, with Histone H3.1 and in the assay with Histone H4 was “yes” in each case.
